The text below walks through data of PubChem BioAssay.

Structures are written as SMILES. Values without a mark were called inactive. For some assays here: Results with a measured potency or affinity are listed apart. Active and inactive are the calls of the source. Unless noted, the rule behind the calls is not given here.

Experiment [1] is described as follows: antimalarial activity against Dd2 strain (AID 2302;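 active = growth inhibition above 50% at the single 2 µM test dose, taken to imply half-maximal potency below 2 µM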;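 note: 0% = DMSO untreated growth and 100% = chloroquine plus artemisinin killed control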). As to conditions: P. falciparum Dd2 in RBCs, LDH growth readout, 72 h; at 2 µM; active compounds read high.
A short description of experiment [2]: human hepatoma cell viability loss – ATP luminescence, cytotoxicity control for P. falciparum antimalarial project, primary screen (AID 2303;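 active = inhibition above 50%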;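 note: 0% = DMSO wells and 100% = digitonin-killed cells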). Conditions: HepG2 viability, 24-48 h, at 10 µM, active compounds read high.
Experiment [3] has as its target L-lactate dehydrogenase (Plasmodium falciparum (isolate CDC / Honduras)) (UniProt Q27743). Kind of experiment: PfLDH activity inhibition – cell lysate, 3D7 strain, counter-screen for P. falciparum growth inhibition project (AID 2304).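 Note: 0% = vehicle and 100% = reference inhibitor.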 As to conditions: P. falciparum 3D7 crude extract, LDH APAD/NBT absorbance; at 2 µM; active compounds read high.
Experiment [4] is described as follows: inhibition of 3D7 malaria parasite growth – strain 3D7 (AID 2306).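 Note: 0% = DMSO wells and 100% = chloroquine plus artemisinin control wells.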 As to conditions: P. falciparum 3D7 erythrocytic growth, LDH absorbance, 72 h; at 2 µM; active compounds read high.
Experiment [5] addresses Calcium-dependent protein kinase 1 (Plasmodium falciparum (isolate 3D7)) (UniProt P62344). Description: PfCDPK1 kinase inhibitors, biochemical, TCAMS library (AID 1159585; cut-off not given, nearly all actives have IC50 up to about 0.98 µM;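 note: inhibitors leave more ATP so luminescence rises with inhibition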). As to conditions: recombinant PfCDPK1, Kinase-Glo ATP depletion luminescence.
The target in experiment [6] is Plasmodium falciparum protein kinase 6 (PK6, PF3D7_1337100) (UniProt Q8IDW1). Kind of experiment: PfPK6 kinase inhibitors, biochemical, TCAMS library (AID 1159586). Conditions: recombinant PfPK6, Kinase-Glo ATP depletion luminescence. For orientation: Kinase-Glo measures the ATP left after a reaction by luminescence.
Chain of Plasmodium falciparum protein kinase 6 (PK6, PF3D7_1337100) (Q8IDW1 1-305): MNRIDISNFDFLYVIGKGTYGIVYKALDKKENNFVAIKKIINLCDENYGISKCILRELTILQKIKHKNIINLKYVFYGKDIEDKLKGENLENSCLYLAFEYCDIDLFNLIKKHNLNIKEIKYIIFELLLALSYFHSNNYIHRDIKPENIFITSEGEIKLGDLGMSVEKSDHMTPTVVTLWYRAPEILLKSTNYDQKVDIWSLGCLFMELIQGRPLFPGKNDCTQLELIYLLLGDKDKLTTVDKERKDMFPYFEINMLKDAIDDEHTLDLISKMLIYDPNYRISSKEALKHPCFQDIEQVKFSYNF
In experiment [7] the target is Protein kinase 7 (PK7), Plasmodium falciparum 3D7 (PF3D7_0213400) (UniProt Q7YTF7). Kind of experiment: inhibition of Plasmodium PK7 catalytic activity – biochemical, TCAMS antimalarial set, Kinase-Glo luminescence (AID 1159587). Conditions: recombinant PfPK7, Kinase-Glo ATP depletion luminescence.
Chain of Protein kinase 7 (PK7), Plasmodium falciparum 3D7 (PF3D7_0213400) (Q7YTF7 1-343): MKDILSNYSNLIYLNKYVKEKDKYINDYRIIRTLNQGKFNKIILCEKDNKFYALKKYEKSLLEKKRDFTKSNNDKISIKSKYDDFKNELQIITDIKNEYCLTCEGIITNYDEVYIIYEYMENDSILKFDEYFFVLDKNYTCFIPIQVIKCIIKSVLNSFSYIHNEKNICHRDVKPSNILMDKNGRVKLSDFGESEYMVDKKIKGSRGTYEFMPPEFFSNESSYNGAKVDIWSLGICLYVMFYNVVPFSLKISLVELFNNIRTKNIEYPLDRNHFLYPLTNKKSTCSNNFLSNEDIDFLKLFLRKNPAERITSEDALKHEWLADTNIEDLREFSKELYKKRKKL
For experiment [8], the target named is Calcium-dependent protein kinase 4 (Plasmodium falciparum (isolate 3D7)) (UniProt Q8IBS5). Kind of experiment: PfCDPK4 kinase inhibitors, biochemical, TCAMS library (AID 1159588; cut-off not given, nearly all actives have IC50 up to about 0.91 µM). As to conditions: recombinant PfCDPK4, Kinase-Glo ATP depletion luminescence.
Chain of Calcium-dependent protein kinase 4 (Plasmodium falciparum (isolate 3D7)) (Q8IBS5 whole entry, looked up): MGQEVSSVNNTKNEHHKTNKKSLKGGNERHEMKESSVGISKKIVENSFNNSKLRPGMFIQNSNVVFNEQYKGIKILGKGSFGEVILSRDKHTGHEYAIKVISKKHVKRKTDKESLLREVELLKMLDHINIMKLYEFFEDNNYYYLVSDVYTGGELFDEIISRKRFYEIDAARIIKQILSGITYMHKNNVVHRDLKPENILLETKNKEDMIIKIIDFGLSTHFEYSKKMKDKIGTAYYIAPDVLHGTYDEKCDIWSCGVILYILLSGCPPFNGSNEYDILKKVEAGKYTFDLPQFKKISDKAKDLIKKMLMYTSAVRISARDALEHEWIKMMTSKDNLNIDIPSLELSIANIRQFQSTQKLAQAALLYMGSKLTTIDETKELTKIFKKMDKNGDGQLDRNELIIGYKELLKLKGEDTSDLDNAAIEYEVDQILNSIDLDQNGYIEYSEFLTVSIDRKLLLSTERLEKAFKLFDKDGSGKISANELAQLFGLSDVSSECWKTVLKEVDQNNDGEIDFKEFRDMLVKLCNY

Chain of L-lactate dehydrogenase (Plasmodium falciparum (isolate CDC / Honduras)) (Q27743 whole entry, looked up): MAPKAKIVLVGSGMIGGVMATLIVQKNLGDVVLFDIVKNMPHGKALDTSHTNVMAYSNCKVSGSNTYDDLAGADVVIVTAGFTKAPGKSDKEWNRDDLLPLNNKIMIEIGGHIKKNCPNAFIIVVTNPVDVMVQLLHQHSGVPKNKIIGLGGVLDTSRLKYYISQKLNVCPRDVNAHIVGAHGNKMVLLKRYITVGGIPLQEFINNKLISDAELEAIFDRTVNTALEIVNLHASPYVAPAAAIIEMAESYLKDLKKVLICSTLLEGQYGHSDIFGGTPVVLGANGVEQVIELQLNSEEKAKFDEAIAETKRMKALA
Chain of Calcium-dependent protein kinase 1 (Plasmodium falciparum (isolate 3D7)) (P62344 whole entry, looked up): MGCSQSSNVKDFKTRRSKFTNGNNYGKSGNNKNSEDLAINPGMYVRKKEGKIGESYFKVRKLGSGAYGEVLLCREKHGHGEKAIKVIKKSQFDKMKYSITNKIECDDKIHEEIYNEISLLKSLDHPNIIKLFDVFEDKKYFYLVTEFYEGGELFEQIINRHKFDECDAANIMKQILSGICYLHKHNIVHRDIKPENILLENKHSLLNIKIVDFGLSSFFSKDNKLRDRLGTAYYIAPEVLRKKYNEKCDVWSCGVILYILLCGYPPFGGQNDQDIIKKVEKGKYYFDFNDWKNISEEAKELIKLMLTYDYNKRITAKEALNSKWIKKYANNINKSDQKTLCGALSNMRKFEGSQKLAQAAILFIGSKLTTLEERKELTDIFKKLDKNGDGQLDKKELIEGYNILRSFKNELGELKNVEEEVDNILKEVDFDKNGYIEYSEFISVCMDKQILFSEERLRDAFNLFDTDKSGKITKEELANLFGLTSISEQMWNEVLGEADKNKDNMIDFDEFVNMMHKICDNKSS

As to `O=S(=O)(Nc1ccc2nccc(N3CCNCC3)c2c1)c1ccc2oc3ccccc3c2c1`, the growth inhibition in experiment [1] is 2%; in experiment [4] it was 101% (active). The inhibition (commonly the relative decrease from the control value, in per cent) in experiment [2] is 16%; in experiment [3] it was -5%. Besides, the result in experiment [5], in experiment [6], in experiment [7] and in experiment [8] was inactive.

`CC(=O)Nc1cccc(C(=O)Nc2cccc(-c3ccc(-c4nc5c(C)cccc5[nH]4)s3)c2)c1`: the growth inhibition in experiment [1] was 26%; in experiment [4], 99% (active). Also, the inhibition was 75% (active) in experiment [2] and 4% in experiment [3]. For the same compound, the outcome in experiment [5], in experiment [6], in experiment [7] and in experiment [8] was inactive.

Turning to `COc1ccc2nc3cc(Cl)ccc3c(Nc3ccc(O)c(CN4CC5CCC(CC5)C4)c3)c2c1`, the growth inhibition in experiment [1] was 100% (active); in experiment [4], 102% (active). Also, the inhibition in experiment [2] is 17%; in experiment [3], 3%. Besides, the result in experiment [5], in experiment [6], in experiment [7] and in experiment [8] was inactive.

In the case of `O=C(Nc1ccccc1Br)N[C@@H]1CCN(c2ccnc3ccccc23)C1`, the results for the growth inhibition in experiment [1] and in experiment [4] were 90% (active) and 91% (active), respectively. Moreover, the inhibition is 25% in experiment [2] and 2% in experiment [3]. Besides, the outcome in experiment [5], in experiment [6], in experiment [7] and in experiment [8] was inactive.

Turning to `CCNC(=O)N[C@@H]1CN[C@@H](C#Cc2cc3c(Nc4ccc(OCc5cccc(F)c5)c(Cl)c4)ncnc3s2)C1`, the growth inhibition in experiment [1] is 27%; in experiment [4], 85% (active). Moreover, the inhibition in experiment [2] was -2%; in experiment [3], 0%. The result in experiment [5], in experiment [6], in experiment [7] and in experiment [8] was inactive.

In the case of `COc1ccc(CC(=O)NC(CCCN2CCC3(CC2)OCc2ccccc23)c2ccc(Cl)c(Cl)c2)cc1` (configuration not stated), the growth inhibition in experiment [1] is 53% (active); in experiment [4], 83% (active). Also, the inhibition is 40% in experiment [2] and 5% in experiment [3]. For the same compound, the result in experiment [5], in experiment [6], in experiment [7] and in experiment [8] was inactive.

Consider `COc1cc2nc(NCC3CCCCC3)nc(NCc3ccccc3)c2cc1OC`, for which the growth inhibition in experiment [1] and in experiment [4] was 101% (active) in each case. Further, the inhibition in experiment [2] is 18%; in experiment [3] it was 7%. For the same compound, the outcome in experiment [5], in experiment [6], in experiment [7] and in experiment [8] was inactive.

Turning to `Cc1cc(Oc2cc(NC(=O)c3sc4ncn(Cc5ccccc5F)c(=O)c4c3C)cc([N+](=O)[O-])c2)ccc1Cl`, the growth inhibition in experiment [1] was 24%; in experiment [4] it was 94% (active). Moreover, the inhibition was 2% in experiment [2] and 3% in experiment [3]. The result in experiment [5], in experiment [6], in experiment [7] and in experiment [8] was inactive.

`NC(N)=Nc1nc(-c2cccc(NCCCCCCCCON3C(N)=NC(N)=NC34CCCCC4)c2)cs1`: the values for the growth inhibition in experiment [1] and in experiment [4] were 42% and 97% (active), respectively. Besides, the inhibition in experiment [2] is 3%; in experiment [3], -2%. Moreover, the outcome in experiment [5], in experiment [6], in experiment [7] and in experiment [8] was inactive.

In the case of `Oc1ccc2[nH]c(-c3cccs3)nc2c1CN1CCC(N2CCCC2)CC1`, the results for the growth inhibition in experiment [1] and in experiment [4] were 13% and 100% (active), respectively. The values for the inhibition in experiment [2] and in experiment [3] were 6% and -3%, respectively. Also, the result in experiment [5], in experiment [6], in experiment [7] and in experiment [8] was inactive.

As for `O=C(Nc1ccc(Cl)cc1)c1cc(Cl)cc2[nH]c(C(F)(F)F)nc12`, the growth inhibition in experiment [1] and in experiment [4] was 100% (active) in each case. Besides, the inhibition was 87% (active) in experiment [2] and 2% in experiment [3]. For the same compound, the outcome in experiment [5], in experiment [6], in experiment [7] and in experiment [8] was inactive.

For the compound `O=C(NCCCCN1CCC(c2ccc3c(c2OCC2COCO2)CCCC3)CC1)c1ccc(-c2ccc(C(F)(F)F)cc2)cc1` (configuration not stated), the values for the growth inhibition in experiment [1] and in experiment [4] were 45% and 99% (active), respectively. Besides, the inhibition was 91% (active) in experiment [2] and -2% in experiment [3]. Also, the outcome in experiment [5], in experiment [6], in experiment [7] and in experiment [8] was inactive.

For `O=C(Nc1ccnc(-c2cccnc2)n1)c1cc(C(F)(F)F)cc(C(F)(F)F)c1`, the figures for the growth inhibition in experiment [1] and in experiment [4] were 12% and 95% (active), respectively. Moreover, the figures for the inhibition in experiment [2] and in experiment [3] were 22% and -4%, respectively. Moreover, the outcome in experiment [5], in experiment [6], in experiment [7] and in experiment [8] was inactive.

Take `O=C(Nc1cccc(C(F)(F)F)c1)c1cccc(S(=O)(=O)NCC2CCCN(CC3CCCCC3)C2)c1` (configuration not stated): the values for the growth inhibition in experiment [1] and in experiment [4] were 11% and 99% (active), respectively. Moreover, the inhibition is 17% in experiment [2] and -1% in experiment [3]. The outcome in experiment [5], in experiment [6], in experiment [7] and in experiment [8] was inactive.

Regarding `Cc1noc(C)c1-c1ccc2c(Nc3ccccc3N3CCOCC3)c(C(=O)NCc3ccccc3)cnc2c1`, the growth inhibition was 6% in experiment [1] and 91% (active) in experiment [4]. Also, the inhibition is 23% in experiment [2] and -2% in experiment [3]. Moreover, the outcome in experiment [5], in experiment [6], in experiment [7] and in experiment [8] was inactive.

Regarding `O=S(=O)(c1ccc2ccccc2c1)N1CCCN(Cc2ccc(OCCCN3CCCCC3)cc2)CC1`, the growth inhibition is 11% in experiment [1] and 98% (active) in experiment [4]. The inhibition in experiment [2] is 43%; in experiment [3], -3%. For the same compound, the outcome in experiment [5], in experiment [6], in experiment [7] and in experiment [8] was inactive.

As for `O=C1C(c2ccccc2)=C(Nc2ccc([N+](=O)[O-])cc2)c2ccccc21`, the growth inhibition in experiment [1] is 73% (active); in experiment [4], 95% (active). Moreover, the inhibition in experiment [2] and in experiment [3] was -2% in each case. Further, the result in experiment [5], in experiment [6], in experiment [7] and in experiment [8] was inactive.

As to `O=C(NCCCCN1CCN(CC=Cc2ccccc2)CC1)c1ccc(NC(=O)c2cc(Cl)cc(Cl)c2)cc1`, the growth inhibition is 63% (active) in experiment [1] and 100% (active) in experiment [4]. For the same compound, the inhibition in experiment [2] is 26%; in experiment [3] it was 4%. Moreover, the outcome in experiment [5], in experiment [6], in experiment [7] and in experiment [8] was inactive.

`Cc1nc(-c2nc(N3CCOCC3)ncc2-c2ccsc2)sc1C`: the growth inhibition in experiment [1] was 75% (active); in experiment [4] it was 89% (active). Also, the inhibition in experiment [2] was 5%; in experiment [3], -7%. The result in experiment [5], in experiment [6], in experiment [7] and in experiment [8] was inactive.
